Laboratory results: PubChem BioAssay AID430 (Sanford-Burnham Center for Chemical Genomics, 2006)
Out of some 63,000 compounds screened, about 1,100 (1.7%) were called active. The list comes from a sample in which actives are over-represented; it also holds similar structures and randomly drawn compounds. Entries with a potency or affinity are not part of this list. Unmarked numbers belong to inactive results. No stated cut-off is given here; in the data, active means cytotoxicity above about 50%; inactive means the rest.

assay: HPDE-C7 pancreatic duct cell viability loss – fluorescence, HTS (AID 430); conditions: HPDE-C7 pancreatic duct cells viability, at 10 µM, hits give high values;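 further: cells exposed to compound for 48 hours before viability readout; 0% = vehicle and 100% = reference cytotoxic drug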

| Structure (SMILES) | cytotoxicity |
| --- | --- |
| Cn1c(Cn2c(=O)sc3ccccc32)nnc1SCc1ccc(F)cc1 | -3.2% |
| Cn1c(=O)c2c(nc(Oc3ccccn3)n2C)n(C)c1=O | -12.5% |
| COc1ccccc1-c1nn2c(-c3ccccc3Cl)nnc2s1 | -14.1% |
| CCN(C(=O)c1coc(=O)c2ccccc12)c1cc(OC)ccc1OC | -6.4% |
| CCOC(=O)c1ccc(-n2c(=O)[nH]c3ccccc3c2=O)cc1 | -12.3% |
| O=c1oc2ccccc2n1CSc1nc2ccccc2s1 | -4% |
| COc1ccccc1NC(=O)c1cc(Sc2nncn2C)nc2ccccc12 | 4.7% |
| CC1CCCN(c2nc3ccccc3nc2C(C#N)S(=O)(=O)c2ccccc2)C1 (configuration not stated) | 52.3% (active) |
| CCCn1c(=O)c(C(=O)Nc2ccncc2)c(O)c2ccccc21 | 31.4% |
| COc1ccccc1N1CC(C(=O)OCC(=O)c2ccc(F)cc2)CC1=O (configuration not stated) | -16.4% |
| COc1ccc(C(=O)OCCN2C(=O)c3ccccc3C2=O)cc1 | -2.8% |
| CCc1c(C)nc2ncnn2c1N1CCC(C(=O)Nc2cccc(C(C)=O)c2)CC1 | -7.9% |
| CCc1nc2c(n1O)CCc1nonc1-2 | 3.5% |
| N#Cc1nc(-c2ccc(F)cc2)oc1NCc1ccccc1 | -17.1% |
| CCOC(=O)N1CCN(c2c(-c3ccc(C(C)C)cc3)c(=O)c2=O)CC1 | 1.3% |
| COc1ccc(NC(=O)C2CCCN2S(=O)(=O)c2cccc3cccnc23)c(OC)c1 (configuration not stated) | 5.8% |
| COc1ccc2c(c1)[nH]c1c(=O)n(CCN3CCCC3)cnc12 | -19.4% |
| O=C(CSc1ncnc2sc3c(c12)CCCCC3)NCc1ccco1 | -22.5% |
| c1ccc2c(c1)nc(N1CCOCC1)c1c3ccccc3[nH]c21 | -21.6% |
| Cc1cc(-c2ccccc2)nc(N2CCN(c3ccccn3)CC2)n1 | 11.2% |
| O=C(NCCCO)c1nc2ccccc2s1 | 5.3% |

| Structure (SMILES) | cytotoxicity |
| --- | --- |
| O=C(Cc1cccs1)Nc1nc(-c2ccccc2)cs1 | -35.2% |
| Cc1nnc(SC(=O)N2c3ccccc3Sc3ccccc32)s1 | -38% |
| Cc1cc(C)nc(-n2nc(C)cc2NC(=O)c2ccc(Br)o2)n1 | 25.7% |
| CCCSc1nnc(NC(=O)Nc2ccc(F)cc2)s1 | 69.6% (active) |
| CC(=O)N(Cc1cc2ccc(C)c(C)c2n2nnnc12)C1CCCC1 | -3.5% |
| O=C(O)c1cnn2c1NC(c1ccc(F)cc1)CC2C(F)(F)F (configuration not stated) | -9.5% |
| O=C(O)COc1ccc2nsnc2c1Cl | -25.1% |
| Cc1cc(SCC#N)n2nc(C)c(-c3ccccc3)c2n1 | -24.7% |
| O=C(NC1c2ccccc2-c2ccccc21)N1CCOCC1 | 1.5% |
| O=C(Cc1ccc(-c2ccccc2)cc1)NCCN1CCOCC1 | -11.8% |
| CC(C)OCCCN1C(=O)c2[nH]nc(-c3ccccc3O)c2C1c1cccc(Cl)c1 (configuration not stated) | -3.6% |
| Clc1ccc(OCc2nc(-c3ccccn3)no2)c(Br)c1 | 4.3% |
| O=C(NCCSCc1ccco1)Nc1ccc(Cl)cc1 | -8.4% |
| COc1cccc(NC(=O)CSC2=C(C#N)C(c3ccco3)C3=C(CCCC3=O)N2)c1 (configuration not stated) | 22.1% |
| CCOc1cc2[nH]c(=O)n(CCC(=O)N3CCN(c4ccccc4OC)CC3)c(=O)c2cc1OCC | -8.1% |
| Cc1ccc(S(=O)(=O)Nc2cccc(-c3cn4ccsc4n3)c2)cc1 | 52.4% (active) |
| CC1Cc2cc(-c3csc(NC(=O)Cc4cccs4)n3)ccc2N1S(C)(=O)=O (configuration not stated) | 56.2% (active) |
| COc1ccccc1-c1nc(-c2ccncc2)no1 | 2.1% |
| CN1CCN(c2nc(-c3cccs3)cc(C(F)(F)F)n2)CC1 | 1.7% |
| COc1ccc(N2CCN(Cc3nc(N)nc(Nc4ccc(C)c(Cl)c4)n3)CC2)cc1 | 7.9% |
| COc1ccc(/C(O)=C2\C(=O)C(=O)N(c3cc(C)on3)C2c2ccccc2OC)cc1 (configuration not stated) | -1.9% |

| Structure (SMILES) | cytotoxicity |
| --- | --- |
| CCC(c1nnnn1C1CCCCC1)N(Cc1ccco1)Cc1cc2ccc(OC)cc2[nH]c1=O (configuration not stated) | 56.8% (active) |
| CCOCCOC(=O)C1=C(C)N(C)C(=O)NC1c1ccccc1Cl (configuration not stated) | -0.5% |
| CCOC(=O)c1ccc(Oc2cc(C)nc(SC)n2)cc1 | 50.9% (active) |
| Cc1cc(C)n(C(=O)CNC(=O)COc2ccccc2)n1 | -2.7% |
| CCOC(=O)CNc1ncnc2nc[nH]c12 | -3.5% |
| CCN(C)c1ccc(/C=N\n2nnnc2N)cc1 | 51.3% (active) |
| Cc1ccc(-n2c3c(cc(C(=O)Nc4cccc(C)n4)c2=O)C(=O)CCC3)cc1 | -27.7% |
| O=C(CSc1nnc(C2CC2)n1Cc1ccccc1)c1ccc(S(=O)(=O)N2CCOCC2)cc1 | -8.3% |
| CCOC(=O)CN(C(=O)CSc1nnc(-c2ccncc2)n1CCCN(C)C)c1ccccc1 | -4.8% |
| CCCn1nnc(NC(=O)COc2ccc(Cl)cc2)n1 | -10.6% |
| O=C(CSc1nnnn1C1CCCC1)N1CCN(C(=O)c2ccco2)CC1 | -11.8% |
| Cc1ccc(-c2nc3ccccc3o2)cc1NC(=O)c1ccc2c(c1)OCO2 | -10% |
| c1ccc(-n2c(Sc3cnccn3)nnc2-c2cccs2)cc1 | -0.3% |
| COc1ccc(CN(C(=O)CSc2nnc(-c3ccc(F)cc3)o2)c2ccc(F)cc2)cc1 | 3% |
| CCC(=O)Nc1nc(C)nc(C)c1C(C)=O | -5.6% |
| CC(=O)c1sc(Nc2nc3ccc(F)cc3s2)nc1C | 58.8% (active) |
| OC1CCCN(Cc2cccc3ccccc23)C1 (configuration not stated) | 4.1% |
| CSc1nnc2c(n1)OC(C1CC=C(C)CC1)Nc1ccccc1-2 (configuration not stated) | 2.9% |
| CCc1ccc(S(=O)(=O)NCc2csc(-c3cccnc3)n2)s1 | -5% |
| O=C(CN1CCCCC1)Nc1ccccc1NC(=O)CN1CCCCC1 | -13.4% |
